Many of the other results were omitted from the sample, so hits are more common in it than they were.
Tgondii IFNg: T. gondii growth inhibition under IFN-gamma; AID 1259416; actives 3.8% (n = 69,000); Toxoplasma gondii growth in IFN-gamma-treated host cells; hits give low values; activity change, negative = inhibition, % (no concentration beside the values); in the data active = activity change below about -70%, passing the limit was not always enough;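 note: host cells are HeLa cells infected with Toxoplasma gondii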
* hit, by the source's call; ! = repeats disagree.

What do the screens show for `Cc1nc2ccccc2n1Cc1ccccc1`?
Tgondii IFNg: -58

Results for COc1ccc(-c2nc(Cn3nnc(-c4nc(-c5ccc(SC)cc5)no4)c3C)c(C)o2)cc1 ?
Tgondii IFNg: 16

What do the screens show for `COc1cc(OC(C)=O)c(-c2cc(OC(C)=O)c(OC)cc2OC(C)=O)cc1OC(C)=O`?
Tgondii IFNg: 104

Results for Cc1ccc(NC(=O)CN2C(=O)CCc3cc(S(=O)(=O)N4CCCC4)ccc32)cc1C ?
Tgondii IFNg: 19

How did CO[C@H]1CN(C)C(=O)c2ccc(NC(=O)c3nc4ccccc4s3)cc2OC[C@H](C)N(Cc2cccnc2)C[C@H]1C do in these assays?
Tgondii IFNg: -113*

What do the screens show for `Cn1cc(CN(Cc2ccccc2)Cc2ccncc2)c2cc(F)ccc21`?
Tgondii IFNg: 79

Results for Cc1oc(-c2ccc(C(=O)NCc3cccc(F)c3)cc2)nc1CN1CCc2ccccc21 ?
Tgondii IFNg: -43

How did CCOc1ccc(Nc2nc3ccccc3nc2Nc2ccc(OCC)cc2)cc1 do in these assays?
Tgondii IFNg: -100*

What do the screens show for `COCCCNC(=O)Cn1ncc2c(N3CCC(C)CC3)ncnc21`?
Tgondii IFNg: 61

What do the screens show for `CC(O)Cc1cn(CC2CCN(C(=O)C3CCCCCC3)CC2)nn1` (stereo unspecified)?
Tgondii IFNg: -1

Results for O=C(CCCCCCC(=O)Nc1cccnc1)NO ?
Tgondii IFNg: -84*

What do the screens show for `Clc1ccc(CSc2nnc(Cc3ccccc3)o2)cc1`?
Tgondii IFNg: -38

How did Cc1cccc(-c2nnc(-c3nc(Nc4ccc(F)cc4)c4ccccc4n3)o2)c1 do in these assays?
Tgondii IFNg: 73

How did Cc1ccc(-c2cc(O)c3c(c2)CN(C(=O)CCN2CCCO2)CCO3)s1 do in these assays?
Tgondii IFNg: -75*

Results for COc1ccc(-c2nc(Nc3ccccc3)c3ccccc3n2)cc1 ?
Tgondii IFNg: -38

How did C[C@@H]1CC=CC[C@@H](c2cccc(Cl)c2)NC(=O)[C@@H](Cc2ccccc2)N(C)C(=O)c2ccccc2O1 (mixture of isomers) do in these assays?
Tgondii IFNg: -63

What do the screens show for `COc1ccc(S(=O)(=O)Nc2ccc3c(c2)C(=O)N([C@@H](C)CO)C[C@H](C)[C@@H](CN(C)S(=O)(=O)c2ccc(Cl)cc2)OCCCC[C@H](C)O3)cc1`?
Tgondii IFNg: -130*

How did O=C(NCc1cc(F)cc(F)c1)c1c(O)c2cccnc2n(-c2cccc(F)c2)c1=O do in these assays?
Tgondii IFNg: 106

Results for Cc1ccc(-c2nc(Cn3c(C)nc4onc(C)c4c3=O)c(C)o2)cc1 ?
Tgondii IFNg: 31

How did CN1CCC(c2nnc3ccc(C(=O)NCCc4cccs4)cn23)C1 (stereo unspecified) do in these assays?
Tgondii IFNg: 1

What do the screens show for `CCn1c(=O)c(-c2nc(-c3ccc(C)cc3)no2)c(O)c2ccccc21`?
Tgondii IFNg: -46

What do the screens show for `CCCNC(=O)N(C)C[C@@H]1Oc2cc(C#C[C@@H](C)O)ccc2S(=O)(=O)N([C@H](C)CO)C[C@@H]1C`?
Tgondii IFNg: 51

Results for CCc1ccc(-c2noc(-c3c(O)c4cc(C)ccc4[nH]c3=O)n2)cc1 ?
Tgondii IFNg: 1

What do the screens show for `CCOc1ccc(-c2nc(Cn3nnc(C(=O)Nc4cc(F)ccc4C)c3C)c(C)o2)cc1`?
Tgondii IFNg: 73

What do the screens show for `CCc1ccc(-c2c(-c3ccccc3)ncn2CCc2cnc[nH]2)nc1`?
Tgondii IFNg: -15

What do the screens show for `Cc1ccc(NC(=O)CN2C(=O)CCc3cc(S(=O)(=O)N4CCC(C)CC4)ccc32)cc1N(C)C`?
Tgondii IFNg: 149

What do the screens show for `CC(Nc1ncnc2ccccc12)c1ccccc1` (stereo unspecified)?
Tgondii IFNg: -93*

How did CNC(=O)CN1CCOCC2(CCCN(C(=O)c3ccn(C)n3)C2)C1 (stereo unspecified) do in these assays?
Tgondii IFNg: 1

What do the screens show for `N#Cc1ccncn1`?
Tgondii IFNg: -27

What do the screens show for `CC(C)N(C)[C@@H]1CCN(C(=O)C2CCOC2)[C@@H]1Cc1ccccc1` (stereo partly specified)?
Tgondii IFNg: 28

What do the screens show for `COc1ccc(C2=NC3(CCN(CC(=O)Nc4ccccc4F)CC3)NC2=O)cc1`?
Tgondii IFNg: 26

How did CC(=O)N1C(Cn2cccn2)CC2CN(C(=O)C3CCOC3)CCC21 (stereo unspecified) do in these assays?
Tgondii IFNg: 8

What do the screens show for `COc1ccc(C2c3[nH]c4ccccc4c3CCN2C(=O)c2ccc3c(c2)OCO3)cc1` (stereo unspecified)?
Tgondii IFNg: -81*

How did Cc1ccc(Nc2nc(N)nc(CSc3nc4ccccc4s3)n2)cc1 do in these assays?
Tgondii IFNg: -64

How did CO[C@H]1CN(C)C(=O)c2cc(NC(=O)C3CCCCC3)ccc2OC[C@@H](C)N(Cc2cccnc2)C[C@H]1C do in these assays?
Tgondii IFNg: 69

What do the screens show for `COc1ccccc1-c1nnc(CC(=O)O)o1`?
Tgondii IFNg: -24

How did CCN1C(=O)CCc2cc(NC(=O)c3ccc(C(C)C)cc3)ccc21 do in these assays?
Tgondii IFNg: -105*

Results for CC1(C)CC(=O)c2c(C(F)(F)F)nn(-c3ccc(C(N)=O)c(NC4CCC(O)CC4)c3)c2C1 (stereo unspecified) ?
Tgondii IFNg: -77*

Results for Cc1ccc(OCC(=O)NCCc2csc(-c3cccc(F)c3)n2)cc1 ?
Tgondii IFNg: -14

Results for COc1ccc(C(=O)N2CCc3c([nH]c4ccccc34)C2c2ccc(F)cc2)cc1 (stereo unspecified) ?
Tgondii IFNg: -130*

How did COC(=O)[C@@H]1C[C@@H](NC(=O)c2cc(C(C)C)[nH]n2)CN1C do in these assays?
Tgondii IFNg: 5

Results for C=CCNC(=O)c1ccc(-c2cccc([N+](=O)[O-])c2)o1 ?
Tgondii IFNg: 67

How did NC(=O)c1cncc(N2CCC(CO)(Cc3ccccc3)CC2)n1 do in these assays?
Tgondii IFNg: -32

How did Cc1ccc(-c2nc(C)c(CCNS(=O)(=O)c3c(C)cc(C)cc3C)s2)cc1 do in these assays?
Tgondii IFNg: -52

Results for Cc1ccc(S(=O)(=O)Nc2ccc3c(c2)C(=O)N([C@H](C)CO)C[C@@H](C)[C@@H](CN(C)Cc2ccc(C(F)(F)F)cc2)O3)cc1 ?
Tgondii IFNg: 8

What do the screens show for `O=C1C[C@H]2[C@H](CCN2S(=O)(=O)c2ccccc2F)N1`?
Tgondii IFNg: -16

Results for Cc1ccc(-c2ccc([C@@H]3[C@@H]4CN(Cc5ccccc5F)C[C@H]3N4)cc2)cc1 ?
Tgondii IFNg: -73*

How did N#Cc1cc2c(cc1C#N)N1CCCc3cccc(c31)O2 do in these assays?
Tgondii IFNg: -92*

How did O=C(O)[C@H]1C[C@H](C(=O)NCc2ccccn2)CN(C2Cc3ccccc3C2)C1 do in these assays?
Tgondii IFNg: 2

What do the screens show for `CNc1cc2c(Nc3cccc(Br)c3)ncnc2cn1`?
Tgondii IFNg: -16

What do the screens show for `COc1cccc(-n2c(=O)c(C(=O)Nc3ccccc3Cl)c(O)c3cccnc32)c1`?
Tgondii IFNg: 65

How did CN(Cc1ccoc1)c1ccc(-c2nccn2C)nn1 do in these assays?
Tgondii IFNg: 67

How did CCc1ccccc1NC(=O)N1CCC2(CC1)c1cccn1-c1ccc(C)cc1N2CC do in these assays?
Tgondii IFNg: 206

How did CS(=O)(=O)NCC1CCN(C2CSCCSC2)C1 (stereo unspecified) do in these assays?
Tgondii IFNg: 38

How did c1cc(CN2CC[C@H]3[C@@H](CO[C@@H]3Cc3nnc(C4CC4)o3)C2)co1 do in these assays?
Tgondii IFNg: -2

Results for Cc1ccc(-c2cc(C(F)(F)F)nn2-c2ccc(S(N)(=O)=O)cc2)cc1 ?
Tgondii IFNg: -63

How did COc1ccc(Nc2nc(NC(=O)Nc3ccc(Cl)cc3)n[nH]2)cc1 do in these assays?
Tgondii IFNg: -53

Results for COc1ccccc1C(=O)NCCc1sc(-c2cccc(F)c2)nc1C ?
Tgondii IFNg: 52

Results for COc1cccc(-c2nc(Cn3nnc(C(=O)Nc4ccccc4C)c3C)c(C)o2)c1OC ?
Tgondii IFNg: 49

What do the screens show for `CC1CCN(S(=O)(=O)c2ccc3c(ccc(=O)n3CC(=O)NCc3ccc(Cl)cc3)c2)CC1`?
Tgondii IFNg: -64

Results for Cc1cccc(-c2nc(C)c(CCNC(=O)C(=O)Nc3ccc([N+](=O)[O-])cc3)s2)c1 ?
Tgondii IFNg: 39

Results for CS(=O)(=O)N1C[C@H]2COC[C@@]2(C(=O)NCc2ccccn2)C1 ?
Tgondii IFNg: -9
